The nature of assay [1]: NCI Yeast Anticancer Drug Screen. Data for the rad50 strain (AID 155).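 Further: 0% = growth of vehicle-only cultures of the same strain.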 The settings on record: S. cerevisiae rad50 strain growth inhibition, stronger effect = higher value. The procedure, abridged:
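Vehicle-treated cultures provide the reference for the growth inhibition reported for compound-exposed, repair-deficient yeast.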

Assay [2] in a line: NCI Yeast Anticancer Drug Screen. Data for the mec2-1 strain (AID 157). The following applies: S. cerevisiae mec2-1 strain, stronger effect = higher value. Summed up: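 Mutant yeast (mec2-1) grown with compound; growth inhibition relative to vehicle control reported.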
Assay [3] can be described thus: NCI Yeast Anticancer Drug Screen. Data for the sgs1 mgt1 strain (AID 161).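 Further: 0% = growth of cultures given vehicle only.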 The following applies: S. cerevisiae sgs1 mgt1 strain, stronger effect = higher value. The procedure, abridged: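 Growth of a repair-deficient yeast mutant was monitored after compound treatment and expressed as inhibition relative to vehicle-treated cultures.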
Assay [4] is described as follows: NCI Yeast Anticancer Drug Screen. Data for the cln2 rad14 strain (AID 165).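 Further: 0% = growth equal to vehicle treated cultures.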 The following applies: S. cerevisiae cln2 rad14 strain, stronger effect = higher value. Summed up:
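Readout is yeast growth inhibition versus vehicle-treated controls, using a strain with cln2 and rad14 alterations exposed to compound.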

A short description of assay [5]: NCI Yeast Anticancer Drug Screen. Data for the bub3 strain (AID 167). The settings on record: S. cerevisiae bub3 mutant strain, stronger effect = higher value. The procedure, abridged:
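Mutant yeast screening strain plus compound; vehicle-treated cultures serve as the 0% inhibition reference.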

The nature of assay [6]: NCI Yeast Anticancer Drug Screen. Data for the mlh1 rad18 strain (AID 175). The following applies: S. cerevisiae mlh1 rad18 strain growth inhibition, stronger effect = higher value. The procedure, abridged: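 Genetically defined yeast (DNA repair-deficient) exposed to compounds; growth inhibition determined relative to vehicle.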
Where [7] appears, read: at 5.0 µM (retest, dose inferred, filed as 0.5).
The mark [8] stands for this setting: at 50.0 µM (retest, dose inferred, filed as 5.0).

Where “and” joins values, the source holds several entries; their conditions need not be identical. Identical values can stand only once. The panel holds about 79,000 compounds, 15% with a hit somewhere; the sample as a whole holds those more often. Values without a mark were called inactive. Calls of active or inactive are those of the source. No stated cut-off is given here; in the data, active means growth inhibition above about 70%; inactive means the rest.

On to `Cc1ccnc(N)c1`, for which the growth inhibition in assay [1] (at 50.0 µM) is -10.2% and -13.3% and 9.05%; in assay [2] (at 50.0 µM), -3.4% and -17.8% and 11.4%; in assay [3] (at 50.0 µM), 2.2% and -19.4% and -6.3%; in assay [4] (at 50.0 µM) it was -34.4% and -28.6% and -33.6%; in assay [5] (at 50.0 µM), 0.95% and 7.15% and -8.9%; in assay [6] (at 50.0 µM), 1.35% and 16.1% and 1.85%.

Consider `COc1ccc(Oc2cc3c[n+](C)ccc3cc2OC)cc1`, for which the growth inhibition in assay [1] (setting [7]) was 4%; in assay [1] (setting [8]), 90% (active); in assay [1] (at 50.0 µM), 99% (active); in assay [2] (setting [7]), -3%; in assay [2] (setting [8]), 57%; in assay [2] (at 50.0 µM), 99% (active). Besides, the growth inhibition in assay [4] (setting [7]) is 2%; in assay [4] (setting [8]), 70% (active); in assay [4] (at 50.0 µM) it was 98% (active); in assay [5] (setting [7]) it was 0%; in assay [5] (setting [8]), 90% (active); in assay [5] (at 50.0 µM), 98% (active). The growth inhibition was 15% in assay [6] (setting [7]), 88% (active) in assay [6] (setting [8]) and 98.8% (active) in assay [6] (at 50.0 µM).

With `C=CC[C@]1(C(C)Cc2ccc(OC)c(OC)c2)C[C@@H](OC)C=CC1=O` (some centres not stated), the growth inhibition in assay [1] (setting [7]) was -7%; in assay [1] (setting [8]) it was 89% (active); in assay [1] (at 50.0 µM), 88% (active); in assay [2] (setting [7]) it was 8%; in assay [2] (setting [8]), 89% (active); in assay [2] (at 50.0 µM), 93% (active). The growth inhibition in assay [4] (setting [7]) was 13%; in assay [4] (setting [8]), 86% (active); in assay [4] (at 50.0 µM), 88.5% (active); in assay [5] (setting [7]), 7%; in assay [5] (setting [8]) it was 92% (active); in assay [5] (at 50.0 µM), 89.5% (active). For the same compound, the growth inhibition in assay [6] (setting [7]) was -1%; in assay [6] (setting [8]), 92% (active); in assay [6] (at 50.0 µM), 96% (active).

As for `c1ccc2c(c1)-c1cccc3cncc-2c13`, the growth inhibition was 45% in assay [1] (setting [7]); 62% in assay [1] (setting [8]); 90.7% (active) in assay [1] (at 50.0 µM); 19% in assay [3] (setting [7]); 98% (active) in assay [3] (setting [8]); 92.6% (active) in assay [3] (at 50.0 µM). The growth inhibition in assay [4] (setting [7]) was 69%; in assay [4] (setting [8]), 99% (active); in assay [4] (at 50.0 µM), 90.9% (active); in assay [5] (setting [7]), 53%; in assay [5] (setting [8]), 99% (active); in assay [5] (at 50.0 µM), 91.2% (active). In addition, the growth inhibition is 33% in assay [6] (setting [7]), 52% in assay [6] (setting [8]) and 91.2% (active) in assay [6] (at 50.0 µM).

For `COc1cccc(/C=N/NC(=O)c2c(-c3ccccc3)noc2C)c1O`, the growth inhibition in assay [1] (setting [7]) is 47%; in assay [1] (setting [8]) it was 70% (active); in assay [1] (at 50.0 µM), 85% (active); in assay [2] (setting [7]), 26%; in assay [2] (setting [8]) it was 86% (active); in assay [2] (at 50.0 µM) it was 84.1% (active). Moreover, the growth inhibition in assay [4] (setting [7]) is 25%; in assay [4] (setting [8]), 51%; in assay [4] (at 50.0 µM), 83.3% (active); in assay [5] (setting [7]) it was 42%; in assay [5] (setting [8]), 85% (active); in assay [5] (at 50.0 µM), 85.5% (active). For the same compound, the values for the growth inhibition in assay [6] (setting [7]), in assay [6] (setting [8]) and in assay [6] (at 50.0 µM) were 58%, 87% (active) and 81.8% (active), respectively.

In the case of `c1ccc2c(c1)Sc1nccc3ccnc-2c13`, the growth inhibition in assay [1] (setting [7]) is 92% (active); in assay [1] (setting [8]), 95% (active); in assay [1] (at 50.0 µM) it was 82.3% (active); in assay [3] (setting [7]), 23%; in assay [3] (setting [8]) it was 92% (active); in assay [3] (at 50.0 µM) it was 80.7% (active). Moreover, the growth inhibition in assay [4] (setting [7]) is 10%; in assay [4] (setting [8]), 88% (active); in assay [4] (at 50.0 µM), 72.8% (active); in assay [5] (setting [7]), 25%; in assay [5] (setting [8]), 92% (active); in assay [5] (at 50.0 µM) it was 79.7% (active). Further, the growth inhibition in assay [6] (setting [7]) is 50%; in assay [6] (setting [8]), 91% (active); in assay [6] (at 50.0 µM), 79.2% (active).

In the case of `O=C(c1ccccc1)C1C(=O)c2ccccc2C1=O`, the growth inhibition in assay [1] (at 50.0 µM) was -10.2% and -25.2% and 23.2%; in assay [2] (at 50.0 µM) it was 1.1% and -21.3% and 20%; in assay [3] (at 50.0 µM), -5.1% and 12.2% and 24.1%; in assay [4] (at 50.0 µM), -20.8% and 17.2% and 17.1%; in assay [5] (at 50.0 µM), -10.4% and -2.95% and 19.4%; in assay [6] (at 50.0 µM), -7.6% and -26.1% and 18.5%.

For the origin of these results see PubChem BioAssay (NCI).
